# Screening results deposited in PubChem by The Scripps Research Institute Molecular Screening Center.
# MITF inh: human MITF inhibition, primary screen; inhibition, % at 2.6 µM; O75030; AlphaScreen MITF homodimerization, bead proximity signal; 0.91% of 650,000 active; in the data active = inhibition above about 50%
# FBW7 act: activators of human E3 ligase FBW7; Q969H0; AlphaScreen FBW7–phospho-cyclin E peptide binding, activator screen; normalized activity (activation), % at 26.1 µM; 0.13% of 650,000 active; AID 1259310; in the data active = normalized activity above about 1.9%;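 also: purified mutant Fbw7 with reduced substrate affinity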
# GPR151 activ: human GPR151 activation; Q8TDV0; PathHunter beta-arrestin GPR151 cells, luminescence; activation, % at 11.2 µM; 1% of 650,000 active; AID 1508602; in the data active = activation above about 4.9%
# Target sequence (Q8TDV0 whole entry, looked up): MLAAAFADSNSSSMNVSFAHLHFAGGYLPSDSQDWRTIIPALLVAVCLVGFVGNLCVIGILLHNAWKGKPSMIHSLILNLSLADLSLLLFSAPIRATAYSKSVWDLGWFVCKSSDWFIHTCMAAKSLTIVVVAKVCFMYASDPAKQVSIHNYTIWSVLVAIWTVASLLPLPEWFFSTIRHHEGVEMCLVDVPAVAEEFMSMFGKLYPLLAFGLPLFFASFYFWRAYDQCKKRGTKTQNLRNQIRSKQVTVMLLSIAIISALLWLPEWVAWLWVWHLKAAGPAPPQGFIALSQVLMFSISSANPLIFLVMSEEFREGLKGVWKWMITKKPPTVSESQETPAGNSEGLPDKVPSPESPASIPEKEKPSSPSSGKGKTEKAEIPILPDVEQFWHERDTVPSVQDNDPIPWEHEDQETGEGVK
# TEAD-YAP block: TEAD-YAP interaction inhibition; HEK-TIYL cells, TEAD-Gal4/YAP UAS-luciferase luminescence; inhibition, % at 9.12 µM; 1.4% of 640,000 active; AID 1259422; in the data active = inhibition above about 32%
# MITF inh conf: human MITF inhibition, confirmation | inhibition, % at 2.6 µM | AlphaScreen MITF homodimerization, biotin/His-MITF beads | 16% of 4,700 active | shares compounds with MITF inh | AID 1259372;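 active = inhibition above a cutoff derived from the DMSO control wells, cut at about 28% in these data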;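 also: inhibitors lower the bead chemiluminescence by keeping MITF from dimerizing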
# AS interf DR: optically interferes with AlphaScreen signal in dose response. shares compounds with MITF inh. AlphaScreen optical interference counterscreen, cell-free. IC50, µM. 6% of 480 active. AID 1259373; call rule not given here
# AlphaScreen intf2: AlphaScreen optical interference, counter-screen; shares compounds with MITF inh; inhibition, % at 2.6 µM; AID 1259376; LysRS AlphaScreen counterscreen, signal interference, triplicate; 7.6% of 4,700 active;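 active = inhibition above a cutoff derived from the DMSO control wells, cut at about 30% in these data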
# A number is an active result; - = inactive; . = no result shown. Most compounds without a hit are left out; they make up all but 3.5% or so of the library.
SMILES,MITF inh,FBW7 act,GPR151 activ,TEAD-YAP block,MITF inh conf,AlphaScreen intf2,others
CN(C)CCNCCOc1ccc2ccccc2c1Br,59,-,-,-,-,-,
CCOC(=O)N1CCN(C(=O)CN2CCC(Cn3cnc4ccccc43)CC2)CC1,76.0,-,-,-,-,-,
Cc1ccccc1CC1(C)C(=O)Nc2cc(F)ccc21 (configuration not stated),-,-,-,-,.,.,
O=C1S/C(=C\c2ccco2)C(=O)N1c1ccccc1Cl,78,-,-,-,79,-,AS interf DR=-
CC(=O)c1ccc(S(=O)(=O)N(CCCO)Cc2cc3cc(C)c(C)cc3[nH]c2=O)cc1,74,-,-,-,-,-,
Cn1cccc1C(CNS(=O)(=O)c1cc(F)ccc1F)N1CCCC1 (configuration not stated),-,-,-,-,.,.,
COc1c(Br)cc(Cl)cc1C=C1C(=O)NC(=S)NC1=O,-,-,-,-,.,.,
O=S(=O)(c1ccccc1)N(C1CC1)C1CCN(Cc2ccccc2)CC1,-,-,-,-,.,.,
CN1CCN(CC(=O)c2c(-c3ccccc3)n(C)c3ccccc23)CC1,57,-,-,-,-,-,
COC(=O)c1cc(CNCC(c2ccco2)N2CCCCC2)oc1C (configuration not stated),76,-,-,-,-,-,
Clc1ccccc1CN1CCN(Cc2ccco2)CC1,69,-,-,-,-,-,
CC(=O)Nc1ccc(Nc2nc(NCCCN3CCCC3=O)nc3c2ncn3C2CCCCC2)cc1,-,-,-,-,.,.,
CC(C)NCC(O)Cn1c2ccccc2c2ccccc21 (configuration not stated),-,-,-,-,.,.,
COC1(OC)N=C(N)C2(C#N)C(c3ccc(NC(C)=O)cc3)C12C#N (configuration not stated),51,-,-,-,-,-,
COCc1cc(C)nc(SCC(=O)Oc2ccccc2)c1C#N,-,-,-,-,.,.,
O=C(c1ccccc1F)N1CCN(S(=O)(=O)c2ccc(F)cc2)CC1,63,-,-,-,-,-,
CC(C)N(C(=O)Cn1c(=O)n(Cc2ccco2)c2ncccc21)C(C)C,-,-,-,-,.,.,
COc1ccc(C(=O)N2CCN(Cc3ccc(Cl)cc3)CC2)cc1OC,53,-,-,-,-,-,
CN1CCN(CCOCCOc2ccccc2[N+](=O)[O-])CC1,78.2,-,-,-,-,-,
COc1ccc(CNC(=O)N2CCN(CC(=O)c3ccco3)CC2)cc1OC,54,-,-,-,-,-,
CCN(CC)c1ccc(C2NC(=S)NC(C)=C2C(=O)Nc2ccccc2)cc1 (configuration not stated),-,-,-,-,.,.,
O=C(Oc1ccc(-c2nc(-c3ccccc3Cl)no2)cc1)c1ccccc1,-,-,-,-,.,.,
COc1ccc(S(=O)(=O)NC2CCS(=O)(=O)C2)cc1OC (configuration not stated),-,-,-,-,.,.,
CCOC(=O)c1c(-c2ccccc2)oc2ccc(NS(=O)(=O)c3ccccc3)cc12,-,-,-,-,.,.,
Cn1cnnc1SCC(=O)Nc1ccc(-c2nc3cc(NC(=O)CSc4nncn4C)ccc3o2)cc1,-,-,-,-,.,.,
SMILES,MITF inh,FBW7 act,GPR151 activ,TEAD-YAP block,MITF inh conf,AlphaScreen intf2,others
COc1ccccc1-c1cc(C(F)(F)F)nc(S(=O)(=O)CCCC(=O)Nc2ccc(F)c(Cl)c2)n1,54,-,-,-,-,-,
Cc1cc(N(CC(=O)NCC2CCCO2)S(C)(=O)=O)ccc1Br (configuration not stated),-,-,-,-,.,.,
CCCNC(=O)C1CCC(CNS(=O)(=O)c2ccc(OC)cc2)CC1 (configuration not stated),-,-,-,-,.,.,
Cc1ccc(OCCN2CCN(CC(O)Cn3c4ccccc4c4ccccc43)CC2)cc1 (configuration not stated),74.1,-,-,-,-,-,
CN1CCN(CCCCOc2ccc(C(=O)c3ccccc3)cc2)CC1,75,-,-,-,-,-,
CCOCCCNC(=O)/C(C#N)=C/c1c(Oc2ccc(C)cc2)nc2c(C)cccn2c1=O,-,-,-,-,.,.,
CC(=O)Nc1ccc2nc(NC(=O)C3CCCCC3)sc2c1,-,-,-,-,.,.,
CC1CN(CCOc2ccc(F)cc2)CC(C)O1 (configuration not stated),53,-,-,-,-,-,
Cc1ccccc1CN1CCN(S(=O)(=O)c2ccc(Cl)cc2)CC1,53,-,-,-,-,-,
COc1cc(OC)cc(C(=O)N2CCN(Cc3ccccc3C(F)(F)F)CC2)c1,62,-,-,-,-,-,
O=C(C1CCCN(Cc2ccncc2)C1)N1CCc2ccccc2C1 (configuration not stated),90,-,-,-,-,-,
CCN1CCN(CCOCCOc2ccc(F)cc2)CC1,70.3,-,-,-,32.1,-,AS interf DR=-
CCOC(=O)c1cc(CC)sc1NC(=O)c1ccccc1NS(=O)(=O)c1cccc2nsnc12,-,-,-,-,.,.,
COc1ccc(NC(=O)c2cc(-c3ccccc3)nc3ccccc23)c(OC)c1,-,-,-,-,.,.,
Nc1n[nH]c(C(=O)N/N=C/c2cccs2)n1,77.3,-,-,-,51.4,95.4,
O=C(CNCc1cccnc1)Nc1ccc(C2CCCCC2)cc1,59,-,-,-,-,-,
O=C(O)CNC(=O)CC1S/C(=N/N=C2\CSC(=O)N2)NC1=O (configuration not stated),88,-,-,-,80,100,
O=C(NCCO)c1cccc(-c2cccs2)c1,59,-,-,-,59,-,AS interf DR=-
CCOc1ccc(OCCCCN2CCNCC2)cc1,65,-,-,-,-,-,
O=C(Nc1ccc2c(c1)OCO2)N1CCC(Cn2cnc3ccccc32)CC1,-,-,-,-,.,.,
O=C1NC(c2ccccc2)=C([N+](=O)[O-])C(c2cccc(F)c2)N1 (configuration not stated),75.5,-,-,-,-,-,
CCOc1ccccc1NNC(C)=O,-,-,-,-,.,.,
c1ccc(Oc2cccc(CN3CCN(Cc4ccco4)CC3)c2)cc1,69.2,-,-,-,-,-,
O=C(c1ccc2nc(-c3ccco3)c(-c3ccco3)nc2c1)N1CCSCC1,87,-,-,-,72,-,AS interf DR=-
CCC(C)NCCCOc1ccc(Br)cc1C (configuration not stated),57,-,-,-,-,-,
SMILES,MITF inh,FBW7 act,GPR151 activ,TEAD-YAP block,MITF inh conf,AlphaScreen intf2,others
CCOC(=O)c1c(N)n(CCCN2CCOCC2)c2nc3ccccc3nc12,55,-,-,-,-,-,
O=S(=O)(Cc1ccc(Cl)cc1)NCCN1CCOCC1,72,-,-,-,-,-,
CCOc1ccc(CN2CCN(Cc3ccc(OC)cc3OC)CC2)cc1,68.4,-,-,-,-,-,
Cc1cc(C)c2c(c1)Cc1cc3ccccc3nc1-2,-,-,-,-,.,.,
O=C(COc1ccccc1N1C(=O)c2ccccc2C1=O)c1ccc(F)cc1,60,-,-,-,-,-,
CCOc1ccccc1OCCOCCNC(C)CC (configuration not stated),76.6,-,-,-,-,-,
CCCCN(C)S(=O)(=O)c1ccc(C(=O)Nc2sc3c(c2C(N)=O)CCN(C(C)C)C3)cc1,-,-,-,-,.,.,
CSc1nsc(N/N=C/c2ccccc2)c1C#N,-,-,-,-,.,.,
CCOC(=O)/C(C#N)=N/OCC(=O)N1CCN(c2ccccc2)CC1,-,-,-,-,.,.,
O=c1[nH]c2nonc2nc1Nc1ccc(Cl)cc1,-,-,-,-,.,.,
C=CCc1ccccc1OCCNCCOC,52,-,-,-,-,-,
